High-throughput results deposited in PubChem by several laboratories.
M1 antagonist: antagonists of rat M1 muscarinic receptor | B-score at 10 µM | CHO-M1 cells, Fluo-4 calcium, ACh EC80 antagonist mode; active compounds read low | 64,000 tested, 3.4% active | Muscarinic acetylcholine receptor M1 (Rattus norvegicus), P08482;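 active = calcium fluorescence response, raw or row-and-column corrected B-score, differing from the plate sample mean either way at a set confidence level, mostly lower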
DAT uptake mod: changed hDAT dopamine uptake under cocaine IC80, either direction, primary screen, cocaine antagonist project, cell-based, LLC-PK1 hDAT, [14C]-dopamine uptake, MLSMR; Sodium-dependent dopamine transporter (Homo sapiens), Q01959; LLC-PK1 hDAT cells, [14C]-dopamine uptake with cocaine IC80; actives deviate in either direction; B-score at 10 µM; 110,000 tested, 1.3% active;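 active = Z score or B-score, a plate-position-corrected score, falls beyond the plate's 99.7% confidence bounds, in either direction; inactive = both scores lie inside the 99.7% bounds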;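 also: scored against the spread of the other compound wells on the same plate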
Target sequence (Q01959 whole entry, looked up): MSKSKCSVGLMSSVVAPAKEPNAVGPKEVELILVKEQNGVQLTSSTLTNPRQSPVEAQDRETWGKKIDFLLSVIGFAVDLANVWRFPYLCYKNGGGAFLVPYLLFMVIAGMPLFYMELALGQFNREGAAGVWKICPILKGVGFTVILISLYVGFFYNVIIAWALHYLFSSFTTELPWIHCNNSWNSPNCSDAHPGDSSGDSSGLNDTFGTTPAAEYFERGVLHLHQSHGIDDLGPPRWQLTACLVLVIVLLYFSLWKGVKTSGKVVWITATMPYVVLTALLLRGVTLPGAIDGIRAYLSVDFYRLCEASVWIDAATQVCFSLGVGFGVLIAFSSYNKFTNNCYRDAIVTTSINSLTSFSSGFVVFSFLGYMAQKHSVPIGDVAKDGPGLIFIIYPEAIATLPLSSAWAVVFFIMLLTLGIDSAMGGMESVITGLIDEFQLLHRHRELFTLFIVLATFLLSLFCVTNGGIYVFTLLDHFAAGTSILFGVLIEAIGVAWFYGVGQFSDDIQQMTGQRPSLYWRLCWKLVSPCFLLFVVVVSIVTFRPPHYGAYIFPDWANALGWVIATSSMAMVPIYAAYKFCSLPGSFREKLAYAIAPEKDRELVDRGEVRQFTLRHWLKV
D1 mod: D1 CRE-luciferase signal change, two-sided – cell-based, HEK293 D1, dopamine EC30, D1 allosteric modulator project, primary screen | D(1A) dopamine receptor (Homo sapiens), P21728 | dopamine EC30 potentiation; actives deviate in either direction | B-score at 10 µM | 58,000 tested, 5.9% active | AID 641, 2007;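 active = luminescence count or its row- and column-corrected plate score outside the 99.7% band of the plate's sample wells, on either side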
FXIa inh mix: FXIa protease inhibitors in compound pools, primary screen, biochemical, 10-compound mixtures | Coagulation factor XI (Homo sapiens), P03951 | purified FXIa, fluorogenic substrate, pooled mixtures | inhibition, % at 5 µM | 62,000 tested, 0.19% active | AID 680, 2007;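 also: each value is inhibition by a whole ten-compound pool holding the compound; 0% = enzyme with no mixture and 100% = wells lacking enzyme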
M1 ag: M1 muscarinic receptor agonists, primary screen, CHO-M1 cells, Fluo-4 calcium, agonist mode; AID 626, 2007; B-score at 10 µM; 64,000 tested, 3% active; Fluo-4 calcium fluorescence; active compounds read high; Muscarinic acetylcholine receptor M1;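 active = fluorescence rise, raw or as B-score row- and column-corrected plate score, outside the 99.7% band of its plate's samples, either direction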
FXIIa mix inh: human factor XIIa inhibitors, primary screen, biochemical, pooled compound mixtures, fluorogenic substrate | inhibition, % at 5 µM | purified FXIIa | AID 684, 2007 | 62,000 tested, 0.2% active;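 also: 0% = enzyme without compound and 100% = no enzyme blank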
D1 mod confirm: D1 receptor positive allosteric modulators, retest, confirmation, cell-based, HEK293 D1, CRE-luciferase, duplicate. dopamine EC30 potentiation; active compounds read high. shares compounds with D1 mod. luminescence at 10 µM. AID 642, 2007. 2,200 tested, 88% active;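 active = luminescence in either of two replicates above the same-plate mean plus 3 SD of the low-dose dopamine control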
D1 ag no DA: D1 receptor agonism without dopamine, confirmation, mechanism study for D1 allosteric modulator project, cell-based, HEK293 D1, CRE-luciferase, secondary assay 1; luminescence at 10 µM; 1,900 tested, 0.8% active; shares compounds with D1 mod; luminescence, no dopamine; active compounds read high; in the data active = luminescence above about 3900
Isoprot counter: isoproterenol response counter-screen activity for D1 modulators | shares compounds with D1 mod | HEK293 D1 CRE-luciferase, isoproterenol EC30 counter-screen | calls only at 10 µM | 2,200 tested, 63% active | AID 647;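 active = luminescence in either replicate above plate mean of wells with a partly effective reference agonist dose plus 3 SD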;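 also: isoproterenol raises cAMP through native beta-adrenoceptor Gs so signal bypasses D1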
* = called active by the depositor; i = inactive; · = not tested or not shown; + = active, no number. The list is not random: actives were taken first. Their share in the collection is about 7.4%. Rule as the data show it, unless noted: active = inhibition above about 20% (passing the limit was not always enough); inactive = the rest.

SMILES	M1 antagonist	DAT uptake mod	D1 mod	FXIa inh mix	M1 ag	FXIIa mix inh	D1 mod confirm	D1 ag no DA	Isoprot counter
O=C(c1cccc(F)c1)N1CCN(Cc2ccco2)CC1	-0.45	-0.12	3.9*	5	-1.1	-2	8236	1664	i
O=c1c2ccccc2nc(-c2ccc(Br)cc2)n1Cc1ccccc1	·	-0.18	·	·	·	·	·	·	·
COc1ccc(NC(=O)CCc2nc(-c3ccccc3F)no2)cc1	0.18	-0.12	-0.048	1	-2.3	0	·	·	·
C=CCOc1c(Br)cc(CNc2ccc(NC(=O)C(C)C)c(OC)c2)cc1OC	·	0.012	·	·	·	·	·	·	·
CC(=O)Nc1ccc(OCC(O)CN2CCN(c3cc(Cl)ccc3C)CC2)cc1 (configuration not stated)	-2.6	2.3	0.036	1	-0.37	2	·	·	·
Cc1cc(C)c(C#N)c(SCc2ccc(C#N)cc2)n1	-1	-1.4	7.4*	-30	1.3	3	7996*	1632	i
CCOC(=O)c1ccc(NC(=O)CCC(CC)C(=O)O)cc1 (configuration not stated)	0.25	0.12	·	·	-0.99	·	·	·	·
CCCc1nc2sc3ccccc3c(=O)c2c(=O)n1Cc1ccco1	0.85	·	4.6*	6	-1.5	1	9128*	1636	i
Nc1nc(CN2CCN(c3ccccn3)CC2)nc(Nc2ccc(Cl)cc2)n1	1.2	2	4.3*	10	-1.3	6	6700*	1548	i
CCOC(=O)c1cc(C(=O)OCC)cc(-n2c(C)cc(C(=O)CN3CCOCC3)c2C)c1	1	3	4.9*	3	0.12	3	7880*	·	i
Cc1nc(OCC(=O)c2ccc(Cl)cc2)c(C#N)c2c1COC(C)(C)C2	·	-0.53	·	·	·	·	·	·	·
Cn1c(=O)[nH]c(=O)c2[nH]c(N(Cc3ccccc3)Cc3ccccc3)nc21	-0.3	1.3	8.4*	0	-0.24	-13	16252*	·	+
c1nnc(NC2=NCCCCC2)s1	-0.74	1.1	0.17	4	-1.4	9	·	·	·
Cc1cc2cc(CN(CCN3CCOCC3)C(=O)Nc3ccccc3F)c(=O)[nH]c2cc1C	0.59	2	2.7*	8	1.2	7	5960*	1568	i
COc1cccc(-c2cc(C(F)(F)F)n3nc(N)nc3n2)c1	0.31	0.036	7.3*	-27	1	-2	15000*	1596	+
CCN=C1SC(CC(=O)Nc2ccccc2OCC)C(=O)N1CC (configuration not stated)	-0.69	1.6	2.7*	2	0.19	6	9772*	1564	i
O=C(CSc1nnc(NC(=O)c2ccco2)s1)NC1CCCC1	1.1	-0.67	-0.17	1	-0.4	6	·	·	·
O=C(Oc1ccc(Br)cc1)C1CC(=O)N(c2ccc(F)cc2)C1 (configuration not stated)	-0.026	0.83	0.74	-2	0.0065	-20	·	·	·
O=C(CSc1nnc(-c2ccco2)n1-c1ccccc1)N1CCOCC1	0.11	0.47	-0.67	2	-1	-12	·	·	·
CC(C)(C)OC(=O)N1CCN(c2ccc(NC(=O)Cn3nnc(-c4ccccc4)n3)cc2)CC1	-0.0007	-0.64	0.59	15	0.45	0	·	·	·
CCOc1ccc(-n2c(SC(C)C)nc3c(c2=O)SCC3)cc1	0	-0.052	14*	-2	-0.026	-5	19936*	1704	+
CCN(CC(=O)Nc1c(C(=O)OC)[nH]c2ccccc12)c1ccc2c(c1)OCO2	0.8	1	8.3*	-2	1.8	2	11912*	1772	+
CCC(Sc1nc(C)cc(=O)[nH]1)C(=O)Nc1nc2c(s1)CCCC2 (configuration not stated)	0.059	0.18	0.031	4	-0.17	-17	·	·	·
COC(=O)c1ccccc1NC(=O)c1ccco1	0.92	1	4.4*	-21	0.78	11	11880*	1664	+
CCC(C)(C)n1c(=O)[nH]c2c(c1=O)CCC2	0.33	3*	4.3*	3	-0.33	2	6624	1544	i
SMILES	M1 antagonist	DAT uptake mod	D1 mod	FXIa inh mix	M1 ag	FXIIa mix inh	D1 mod confirm	D1 ag no DA	Isoprot counter
CCOC(=O)c1oc2ccc(S(=O)(=O)N3CCOCC3)cc2c1C	-0.21	-1.2	4.3*	-9	-1.2	2	7344*	1548	i
COc1ccc(N2CC(C(=O)Nc3ccc(N4CCOCC4)cc3)CC2=O)cc1 (configuration not stated)	1.2	0.4	·	0	-1	8	·	·	·
Nc1nc2n(n1)C(c1ccco1)CC(c1ccccc1)N2 (configuration not stated)	-1.6	0.41	14*	·	-0.99	·	20620*	1600	+
CCc1n[nH]c2c1/C(=N\O)CC(c1ccccc1)C2 (configuration not stated)	-0.13	-0.34	4.3*	-1	1.1	9	7364*	1120	i
CSc1nc2ccccc2n1C(=O)Oc1ccccc1	0.034	-0.11	9.4*	8	0.1	9	12420*	1516	+
COc1cc(C(=O)Nc2ccc(-c3nc4cc(C)ccc4o3)c(O)c2)cc(OC)c1OC	-0.0059	-0.57	3.1*	-14	1	-17	5096	·	i
CNc1nc(SC)nc(N2CCOCC2)n1	1.4	-0.78	11*	3	-0.3	8	17184*	2056	+
O=C(Nc1ccccc1Cl)N1CCN(c2ccc3nnc(-c4ccccc4)n3n2)CC1	-1	0.38	5.4*	1	1.5	1	14068*	·	+
Clc1ccc(C2=Nn3c(nnc3-c3n[nH]c4c3CCC4)SC2)cc1Cl	-0.58	0.4	9.4*	12	-0.082	4	6068*	1632	+
CCOc1ccccc1-n1c(SCC(=O)Nc2ccc(CC)cc2)nc2n[nH]c(C)c2c1=N	-0.32	0.21	2*	·	-0.66	·	7472	1852	i
CCCc1nc2ccccc2c(=O)n1/N=C/c1ccc(O)cc1	-0.49	-0.75	2.1	-5	0.046	6	·	·	·
CCOc1ccccc1-n1c(SCC(N)=O)nnc1-c1ccc(O)cc1	0.45	0.015	·	5	0.49	7	·	·	·
COCCN1CC(O)=C(c2nc3ccccc3c(=O)[nH]2)C1=N	0	0.008	6.8*	-10	-0.91	11	5256	1884	i
